Measurements taken from PubChem BioAssay AID1159580 (chemical genetic matrix, 2015).
Out of some 5,500 compounds screened, about 2,000 (36%) were called active. Another 18% or so got no clear call; they are omitted. No stated cut-off is given here; in the data, active means normalized growth mostly below about 0.91 (no sharp cut-off); inconclusive means no clear call, values can overlap the other calls; inactive means mostly above about 0.92. The list shows a part of the results.

Experiment: chemical genetic growth profiling, strain panel (AID 1159580);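 further: tested at 20 µM; growth read once vehicle control cultures reached saturation at 30 °C; 1 = growth at the plate median or of vehicle wells; lower values mean less growth of the strain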
Conditions: S. cerevisiae deletion strains, growth OD
[1] = locus YAR019C, strain CDC15, hits give low values
[2] = locus YBL105C, strain PKC1, hits give low values
[3] = locus YBR135W, strain CKS1, hits give low values
[4] = locus YBR160W, strain CDC28, hits give low values
[5] = locus YDL017W, strain CDC7, hits give low values
[6] = locus YDL028C, strain MPS1, hits give low values
[7] = locus YDL101C, strain DUN1, hits give low values
[8] = locus YDL108W, strain KIN28, hits give low values
[9] = locus YDL132W, strain cdc53, hits give low values
[10] = locus YDL214C, strain PRR2, hits give low values
[11] = locus YDR052C, strain DBF4, hits give low values
[12] = locus YDR054C, strain cdc34, hits give low values
[13] = locus YDR226W, strain ADK1, hits give low values
[14] = locus YDR477W, strain SNF1, hits give low values
[15] = locus YER123W, strain YCK3, hits give low values
[16] = locus YER133W, strain GLC7, hits give low values
[17] = locus YFL009W, strain cdc4, hits give low values
[18] = locus YFL029C, strain CAK1, hits give low values
[19] = locus YFR003C, strain YPI1, hits give low values
[20] = locus YFR019W, strain FAB1, hits give low values
[21] = locus YGR040W, strain KSS1, hits give low values
[22] = locus YGR052W, strain FMP48, hits give low values
[23] = locus YGR092W, strain DBF2, hits give low values
[24] = locus YHR030C, strain SLT2, hits give low values
[25] = locus YHR079C, strain IRE1, hits give low values
[26] = locus YHR082C, strain KSP1, hits give low values
[27] = locus YHR205W, strain SCH9, hits give low values
[28] = locus YIL147C, strain SLN1, hits give low values
[29] = locus YJL095W, strain BCK1, hits give low values
[30] = locus YJL157C, strain FAR1, hits give low values
[31] = locus YJR016C, strain ILV3, hits give low values
[32] = locus YJR066W, strain TOR1 (second series), hits give low values
[33] = locus YJR066W, strain TOR1, hits give low values
[34] = locus YKL048C, strain ELM1, hits give low values
[35] = locus YKL067W, strain YNK1, hits give low values
[36] = locus YKL101W, strain HSL1, hits give low values
[37] = locus YKL203C, strain TOR2, hits give low values
[38] = locus YLR113W, strain HOG1, hits give low values
[39] = locus YLR133W, strain CKI1, hits give low values
[40] = locus YLR403W, strain SFP1, hits give low values
[41] = locus YML070W, strain DAK1, hits give low values
[42] = locus YMR001C, strain CDC5, hits give low values
[43] = locus YMR205C, strain PFK2 (second series), hits give low values
[44] = locus YNL006W, strain LST8, hits give low values
[45] = locus YNL020C, strain ARK1, hits give low values
[46] = locus YNL161W, strain CBK1, hits give low values
[47] = locus YNL183C, strain NPR1, hits give low values
[48] = locus YNL207W, strain RIO2, hits give low values
[49] = locus YNL307C, strain MCK1 (second series), hits give low values
[50] = locus YOL078W, strain AVO1, hits give low values
[51] = locus YOL136C, strain PFK27, hits give low values
[52] = locus YOR061W, strain CKA2, hits give low values
[53] = locus YOR119C, strain RIO1, hits give low values
[54] = locus YOR231W, strain MKK1, hits give low values
[55] = locus YPL031C, strain PHO85, hits give low values
[56] = locus YPL153C, strain RAD53, hits give low values
[57] = locus YPL204W, strain HRR25, hits give low values
[58] = locus YPL209C, strain IPL1, hits give low values
[59] = locus YPL256C, strain CLN2, hits give low values
[60] = locus YPR025C, strain CCL1, hits give low values
[61] = locus YPR106W, strain ISR1, hits give low values
[62] = locus YPR111W, strain DBF20, hits give low values
[63] = strain NNK1, hits give low values
[64] = strain TSCII, hits give low values

Measured: normalized growth

CCOC(=O)C(NC(C)=O)(Nc1ccc(F)c(Cl)c1)C(F)(F)F (stereo not drawn)
active: [24] 1.19 [resistant]
inactive: [1] 0.992 | [2] 0.995 | [3] 0.983 | locus YBR136W, strain MEC1, hits give low values 0.997 | [4] 0.991 | [5] 0.992 | [6] 0.995 | [7] 0.982 | [8] 0.997 | [9] 0.991 | [10] 1.01 | [11] 0.99 | [12] 0.997 | [13] 0.985 | [14] 1 | [15] 0.933 | [16] 0.994 | [17] 0.991 | [18] 0.994 | [19] 0.992 | [20] 0.973 | locus YFR028C, strain CDC14, hits give low values 0.979 | [21] 0.988 | [22] 1.14 | [23] 0.97 | [25] 1.15 | [26] 1.14 | [27] 1.01 | [28] 0.99 | [29] 1.14 | locus YJL128C, strain PBS2, hits give low values 0.963 | [30] 1.01 | [31] 0.998 | [32] 0.997 | [33] 1.18 | [34] 0.998 | [35] 1 | [36] 1.01 | locus YKL193C, strain SDS22, hits give low values 0.979 | [37] 1.07 | [38] 1.11 | [39] 1.01 | [40] 1.01 | [41] 0.997 | [42] 0.984 | [43] 0.992 | locus YMR277W, strain FCP1, hits give low values 0.988 | [44] 0.988 | [45] 1.01 | [46] 0.986 | [47] 1.16 | [48] 1 | locus YNL222W, strain SSU72, hits give low values 0.989 | [49] 1.01 | [50] 0.981 | [51] 0.999 | [52] 1 | [53] 1 | [54] 1.11 | locus YOR329C, strain SCD5, hits give low values 0.991 | [55] 1 | [56] 0.993 | [57] 0.996 | [58] 0.988 | [59] 1.12 | [60] 0.986 | [61] 0.99 | [62] 0.997 | [63] 1.01 | [64] 0.986

CCOC(=N)c1ccc(F)c(Cl)c1
inactive: locus YAL013W, strain DEP1, hits give low values 1.01 | locus YBR229C, strain ROT2, hits give low values 0.995 | [7] 0.992 | locus YDL134C, strain PPH21, hits give low values 1.02 | locus YDR150W, strain NUM1, hits give low values 1.01 | locus YEL061C, strain CIN8, hits give low values 1.01 | locus YGR078C, strain PAC10, hits give low values 1.02 | locus YGR229C, strain SMI1, hits give low values 1.02 | [24] 1.02 | locus YHR087W, strain rtc3, hits give low values 0.995 | locus YJR043C, strain POL32, hits give low values 1.02 | locus YJR075W, strain HOC1, hits give low values 1.01 | locus YLR039C, strain RIC1, hits give low values 1.07 | locus YLR058C, strain SHM2 (second series), hits give low values 1.01 | locus YLR085C, strain ARP6, hits give low values 1.02 | locus YLR262C, strain YPT6, hits give low values 1.06 | locus YML094W, strain GIM5, hits give low values 0.981 | locus YMR219W, strain ESC1, hits give low values 1.02 | locus YMR263W, strain SAP30, hits give low values 1.06 | locus YMR307W, strain GAS1, hits give low values 1.07 | locus YNL153C, strain GIM3, hits give low values 0.999 | locus YNL298W, strain CLA4 (second series), hits give low values 1.06 | locus YNL322C, strain KRE1, hits give low values 1.01 | locus YNR030W, strain Alg12, hits give low values 1.01 | locus YOL006C, strain TOP1, hits give low values 1.06 | locus YPL055C, strain LGE1, hits give low values 1.02 | locus YPL241C, strain CIN2, hits give low values 0.923 | locus YPR135W, strain CTF4, hits give low values 1.05

CSC(SC)=C(C#N)C(=O)c1ccccc1Cl
inactive: [4] 0.937 | [5] 0.911 | [6] 0.934 | [8] 0.927 | [13] 0.911 | [19] 0.915 | [28] 0.937 | [61] 0.936 | [62] 0.934
active: [1] 0.422 | [2] 0.636 | [3] 0.816 | [7] 0.583 | [9] 0.626 | [10] 0.135 | [11] 0.826 | [12] 0.507 | [14] 0.134 | [15] 0.114 | [16] 0.116 | [17] 0.707 | [18] 0.326 | [20] 0.105 | [21] 0.13 | [22] 0.144 | [23] 0.118 | [24] 0.118 | [25] 0.134 | [26] 0.133 | [27] 0.0151 | [29] 0.119 | [30] 0.121 | [31] 0.863 | [32] 0.105 | [33] 0.105 | [34] 0.182 | [35] 0.163 | [36] 0.153 | [37] 0.0997 | [38] 0.147 | [39] 0.132 | [40] 0.0452 | [41] 0.113 | [42] 0.732 | [43] 0.179 | [44] 0.304 | [45] 0.115 | [46] 0.661 | [47] 0.133 | [48] 0.355 | [49] 0.106 | [50] 0.573 | [51] 0.101 | [52] 0.122 | [53] 0.125 | [54] 0.127 | [55] 0.108 | [56] 0.121 | [57] 0.117 | [58] 0.774 | [59] 0.161 | [60] 0.723 | [63] 0.342 | [64] 0.434
